A number with no mark means an inactive call.

The nature of the test: changes in parasitized red cell lysis, either direction – P. falciparum Indochina, OD700, 3 h, PSAC antagonist project, primary screen (AID 1156). Particulars: P. falciparum-infected erythrocytes, osmotic lysis, higher = more signal, called active from +8 up or from −8 down.
With `COc1cc2c(cc1O)C(C1CC1)N(Cc1cc3c(cc1Br)OCO3)CC2` (stereo not given), the z-score is 0.838.

As for `C=C(CCCC)C(=O)CC[C@H](OC(C)=O)c1cccc(OCCO)c1`, the z-score was 1.57. Consider `C=CC[C@]1(C(=O)N2CCCCC2)N=C(c2ccc(OCCCO)cc2)O[C@H]1c1ccccc1`, for which the z-score is 1.61. With `COCCOC(=O)N1C(=O)[C@@]2(c3cc(C#CCCO)ccc31)[C@H](C(=O)N1CCN(c3ncccn3)CC1)[C@H]1C(=O)O[C@H](c3ccccc3)[C@H](c3ccccc3)N1[C@@H]2c1ccccc1OCCO`, the z-score is 0.288. `COCCOC(=O)N1C(=O)[C@@]2(c3cc(C#CCCO)ccc31)[C@H](C(=O)N1CCc3cc(OC)c(OC)cc3C1)[C@H]1C(=O)O[C@H](c3ccccc3)[C@H](c3ccccc3)N1[C@@H]2c1ccc(O)cc1`: the z-score was 0.262.

Regarding `CCCCN1CC=CC23O[C@@H]4/C=C\CCC(C)OC(=O)C4[C@H]2C(=O)N(CCCCCO)[C@@H]3C1=O` (stereo not given in full), the z-score was -0.0712. Regarding `C=CCN1C(=O)[C@@]2(O[C@@H](CCO)[C@H]([Si](C)(C)c3ccc(OC)cc3)[C@H]2C)c2cc(NC(=O)c3ccc(OC)cc3)ccc21`, the z-score was 0.978. The result for `CC(=O)n1cc(C(O)C2C=CC3C(=O)N(C)C(=O)C3N2Nc2ccccc2)c2ccccc21` (stereo not given) reads -0.372. In the case of `Cc1ccc(C(C)CC(O)C2C=CC3C(=O)N(c4ccccc4)C(=O)C3N2Nc2ccc([N+](=O)[O-])cc2)o1` (stereo not given), the z-score is 0.0777. On to `[N-]=[N+]=NCc1ccccc1[C@H]1OC(c2ccc(OCCCO)cc2)=N[C@@]1(Cc1ccccc1)C(=O)NCc1ccccc1`, for which the z-score was 1.96. Turning to `COc1ccc([Si](C)(C)[C@@H]2[C@@H](CCO)O[C@]3(C(=O)N(Cc4ccc(N5C(=O)COc6ccccc65)cc4)c4ccccc43)[C@H]2C)cc1`, the z-score was 0.746. For `CN(C)CCCNC(=O)[C@@]1(C)c2ccccc2C(=O)N(Cc2cc(F)cc(C(F)(F)F)c2)[C@H]1c1ccc(CO)cc1`, the z-score was 1.32.

Take `C=C(COC)/C(=C/C[C@@H](OC(C)=O)c1ccc(OCCO)cc1)c1cc(C(=O)OC)ccc1OC`: the z-score is 0.681. For the compound `CCCC[C@@H]1C[C@H]1[C@@H](NC(=O)c1ccco1)c1ccc(Cl)cc1`, the z-score is 0.365. The value for `CC1CC/C=C\[C@H]2OC34C=CCN(Cn5nnc6ccccc65)C(=O)[C@H]3N(C(CO)C(C)C)C(=O)[C@@H]4C2C(=O)O1` (stereo not given in full) was 0.752; that for `[N-]=[N+]=Nc1ccccc1[C@H]1OC(c2ccc(OCCCO)cc2)=N[C@@]1(Cc1ccccc1)C(=O)O` was 1.65; that for `O=C1C2C=CC(C(O)C(c3ccccc3)c3ccccc3)N(n3cnnc3)C2C(=O)N1Cc1ccccc1` (stereo not given) was -0.218. As for `CN1C(=O)C2C=CC(C(O)Cc3ccccc3)N(Nc3ccccc3)C2C1=O` (stereo not given), the z-score was 0.215. Regarding `NC(=O)[C@@H]1[C@H]2C(=O)O[C@H](c3ccccc3)[C@H](c3ccccc3)N2[C@H](c2ccc(O)cc2)[C@@]12C(=O)Nc1ccc(C#CC3(O)CCCCCC3)cc12`, the z-score is 0.904. In the case of `COCCOC(=O)N1C(=O)[C@@]2(c3cc(C#Cc4ccc(OC)cc4)ccc31)[C@H](C(=O)N1CCCCCCC1)[C@H]1C(=O)O[C@H](c3ccccc3)[C@H](c3ccccc3)N1[C@@H]2c1ccc(OCCO)cc1`, the z-score is 0.478. With `CCOC(=O)C[C@H]1[C@H](OC(=O)Cc2ccc3c(c2)OCO3)[C@@H](NC(=O)c2ccc(-c3ccccc3)cc2)c2cc(OCCCO)ccc2N1C(=O)Cc1ccc(OC)cc1`, the z-score was -0.67. For the compound `O=C1[C@H]2C=C(Br)[C@H](C[C@@H]2c2ccccc2)[C@@]12CO2`, the z-score was 0.637.

Regarding `CCOC(=O)[C@H]1C/C=C/C[C@H](C(=O)OCC)C(=O)O[C@H]2[C@@H](OC)O[C@H](CO)[C@@H](OC(=O)Nc3ccc(C#N)cc3)[C@@H]2OC1=O`, the z-score was -0.906. With `COC(=O)C(CC#Cc1ccc2c(c1)[C@]1(C(=O)N2)[C@H](c2ccc(O)cc2)N2[C@H](c3ccccc3)[C@H](c3ccccc3)OC(=O)[C@H]2[C@@H]1C(=O)Nc1nc2ccccc2s1)C(=O)OC`, the z-score is -0.0671.

With `COc1ccc(C(O)C2C=CC3C(=O)NC(=O)C3N2Nc2ccccn2)cc1` (stereo not given), the z-score was -0.079.

In the case of `C#CCN(CC1=CCCCC1)[C@H](c1ccccc1Br)[C@@H](O)Cc1ccccc1`, the z-score was 0.372. Take `CC(C)OC(=O)C=C1C[C@@H](c2ccccc2C(F)(F)F)O[C@@H](c2ccccc2C(F)(F)F)O1`: the z-score was 0.632. For `COCCCNC(=O)[C@@]1(Cc2ccccc2N=[N+]=[N-])N=C(c2ccc(OCCCO)cc2)O[C@H]1c1ccccc1N=[N+]=[N-]`, the z-score was 2.41. The value for `O=C1C2C=CC(C(O)C3CCCCC3)N(Nc3ccc([N+](=O)[O-])cc3)C2C(=O)N1c1ccccc1` (stereo not given) was 4.92; that for `COCC(=C=CC[C@@H](O)c1ccccc1OCCO)C[C@@H](O)c1cc(Cl)cc(Cl)c1O` was 0.392. Take `O=C1c2ccccc2[C@](Cc2ccccc2I)(C(=O)NC2CC2)[C@H](c2ccc(CO)cc2)N1Cc1ccccc1`: the z-score was 1.67. As for `CCOC(=O)C[C@H]1[C@H](OC(=O)Cc2ccc3c(c2)OCO3)[C@@H](NC(=O)c2ccc3ccccc3c2)c2cc(OCCCO)ccc2N1C(=O)c1ccccc1`, the z-score is -0.552. The value for `C=CCNC(=O)[C@H]1[C@@H]2C(=O)O[C@@H](c3ccccc3)[C@@H](c3ccccc3)N2[C@@H](c2ccc(OCCO)cc2)[C@]12C(=O)N(C(=O)OCCOC)c1ccccc12` was 1.22; that for `CCOC(=O)C[C@H]1[C@H](OC(=O)Cc2ccc3c(c2)OCO3)[C@@H](NC(=O)c2ccc(-c3ccccc3)cc2)c2cc(OCCCO)ccc2N1C(=O)c1ccc2ccccc2n1` was -0.352.

Turning to `C=CCN1C(=O)[C@]2(O[C@H](CCO)[C@@H]([Si](C)(C)c3ccc(OC)cc3)[C@@H]2C)c2cc(N3C(=O)c4cccc5cccc3c45)ccc21`, the z-score is 0.0626.

The values above are taken from PubChem BioAssay.
